High-throughput results: PubChem BioAssay, The Scripps Research Institute Molecular Screening Center
MsrA inh: bovine MsrA enzyme inhibitors, primary screen, biochemical, absorbance, HTS | AID 651718, 2012 | purified bovine MsrA, absorbance read-out | inhibition, % at 15.5 µM | 360,000 compounds, 0.75% hits; in the data active = inhibition above about 4.5%
rCAG binder-1: binders of r(CAG) RNA repeats, primary screen, biochemical, fluorescence | 370,000 compounds, 1.3% hits | inhibition, % at 3 µM | AID 651821, 2012 | r(CAG) RNA repeat, TO-PRO-1 dye displacement fluorescence;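 active = inhibition above the plate cutoff, the mean of all test compounds on that plate plus 3 SD, cut at about 35% in these data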;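 note: higher means more dye released from RNA so lower well fluorescence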
bovine MsrA act: bovine MsrA enzyme activators, primary screen, biochemical, absorbance, HTS; Methionine sulfoxide reductase A (Bos taurus); purified bovine MsrA, absorbance read-out; activation, % at 10.6 µM; 360,000 compounds, 0.3% hits; AID 602163, 2012; in the data active = activation above about 7.5%
HGIII-sPLA2 inh: human group III sPLA2 inhibitors, primary screen, biochemical, QFRET, BODIPY PC-A2 liposome substrate. Group 3 secretory phospholipase A2 (Homo sapiens), Q9NZ20. QFRET BODIPY PC-A2 liposome hydrolysis, fluorescence. inhibition, % at 12.2 µM. 370,000 compounds, 0.56% hits. AID 743126, 2013;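 active = inhibition above mean plus 3 SD of compounds lying within the high and low control bounds, cut at about 19% in these data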
Target sequence (Q9NZ20 whole entry, looked up): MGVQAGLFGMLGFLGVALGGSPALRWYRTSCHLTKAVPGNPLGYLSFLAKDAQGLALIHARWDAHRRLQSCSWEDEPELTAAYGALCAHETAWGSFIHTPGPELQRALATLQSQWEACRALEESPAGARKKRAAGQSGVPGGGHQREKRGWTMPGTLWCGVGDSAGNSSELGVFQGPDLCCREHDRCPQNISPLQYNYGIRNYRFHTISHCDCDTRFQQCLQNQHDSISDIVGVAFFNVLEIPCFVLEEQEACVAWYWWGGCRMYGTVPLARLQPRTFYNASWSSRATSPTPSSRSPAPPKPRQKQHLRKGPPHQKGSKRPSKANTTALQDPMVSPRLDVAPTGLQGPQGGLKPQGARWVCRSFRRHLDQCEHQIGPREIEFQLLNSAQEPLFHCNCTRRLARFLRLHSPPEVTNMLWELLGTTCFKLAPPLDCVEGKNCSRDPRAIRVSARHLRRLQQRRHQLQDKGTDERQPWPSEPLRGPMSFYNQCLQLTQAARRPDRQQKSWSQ
rCAG binder conf: small molecules binding CAG repeat RNA – biochemical, fluorescence, confirmation; shares compounds with rCAG binder-1; r(CAG) RNA repeat, TO-PRO-1 dye displacement fluorescence; inhibition, % at 3 µM; 4,300 compounds, 70% hits;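 active = inhibition above a per-plate cutoff, the mean inhibition of sample wells plus 3 SD, cut at about 35% in these data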;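 note: loss of TO-PRO-1 fluorescence as compound displaces dye from 1x1 AA loop RNA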
DNA CAG counter: displacement of TO-PRO-1 from CAG DNA duplex, counter-screen for rCAG RNA repeat binder project, biochemical, fluorescence, TO-PRO-1 dye, d(CAG) DNA oligo; shares compounds with rCAG binder-1; d(CAG) DNA oligo TO-PRO-1 dye displacement; inhibition, % at 3 µM; 4,300 compounds, 94% hits; AID 652068, 2013;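 active = inhibition above its plate's cutoff, the mean test-well inhibition plus 3 SD, cut at about 4.8% in these data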;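 note: hits displace the dye from DNA and so lower well fluorescence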
dCAG dye DR: inhibitors of DNA CAG/GTC TO-PRO-1 complex, dose response, counter-screen for rCAG RNA repeat binder project, biochemical, fluorescence, TO-PRO-1 dye; shares compounds with rCAG binder-1; IC50, µM; AID 686960, 2013; 250 compounds, 20% hits; DNA CAG/GTC duplex TO-PRO-1 dye displacement fluorescence; in the data active = IC50 below about 10 µM
dCAG TOPRO ctr: TO-PRO-1 dye complex inhibitors on d(CAG) DNA, dose response, counter-screen, biochemical, fluorescence, late stage | shares compounds with rCAG binder-1 | d(CAG) DNA duplex TO-PRO-1 dye displacement | IC50, µM | 30 compounds, 80% hits
rCAG binder-2: molecules binding r(CAG) RNA repeats, late stage dose response, late-stage follow-up, biochemical, fluorescence, dose response, powder samples; r(CAG) RNA TO-PRO-1 dye displacement; shares compounds with rCAG binder-1; AID 720651, 2013; IC50, µM; 30 compounds, 100% hits
A number is an active result; 0 = inactive; - = no result given. Most compounds without a hit are left out; they make up all but 2.8% or so of the library. Unless noted, the rule behind the calls is not given here.

SMILES	MsrA inh	rCAG binder-1	bovine MsrA act	HGIII-sPLA2 inh	rCAG binder conf	DNA CAG counter	others
O=C(NCc1ccccc1)O[C@@H]1CC[C@@]23CCCN2C(=O)CCC[C@H]3C1	-	-	-	0	-	-
CC(=O)NC(Cc1c[nH]c2ccccc12)C(=O)OCC(=O)N1CCN(S(=O)(=O)c2ccc(Cl)cc2)CC1 (stereo not drawn)	0	0	0	0	-	-
CSCC[C@@H](C(=O)NCCCCCCCCCCC(=O)N1CCN(C(=O)OC(C)(C)C)CC1)n1cc(CCO)nn1	0	0	0	0	-	-
COc1cc(-c2nnc(Sc3ccc(C(F)(F)F)cc3[N+](=O)[O-])o2)cc(OC)c1OC	0	0	0	0	-	-
CCCCCCc1c(C)c2ccc(OCC(=O)N[C@@H](Cc3ccccc3)C(=O)O)cc2oc1=O	0	46	0	0	76	31	dCAG dye DR=0
O=C(O)CCC(=O)Nc1ccc(-c2nc3ccc(C(=O)c4ccccc4)cc3[nH]2)cc1	4.6	45.2	0	0	35.5	7.9
Cc1ccc(N2C(=O)/C(=C/c3ccco3)SC2=S)cc1	0	43.7	0	0	0	5.7
Cc1nn(-c2ccccc2)c2nc(-c3ccco3)cc(C(=O)O)c12	0	54.0	0	0	71.0	26.6	dCAG dye DR=4.28;dCAG TOPRO ctr=6.08;rCAG binder-2=2.51
CCN(CC)S(=O)(=O)c1cc(NS(=O)(=O)c2cccc(Cl)c2Cl)ccc1C	0	41.7	0	0	40.6	11.9
CC(=O)c1c(C)[nH]c(C(=O)CSc2nc3ccccc3c(=O)n2CCCO)c1C	0	0	0	0	-	-
COc1ccccc1N(CC(=O)NCc1ccccc1)C(=O)CCC(=O)Nc1nccs1	0	0	0	0	-	-
O=C(O)c1ccc(Cl)c(S(=O)(=O)Nc2cccc(C(=O)Nc3cccc(C(F)(F)F)c3)c2)c1	0	39	0	0	0	7.9
CSc1ncc(Cl)c(C(=O)C(C#N)c2nc3c(C)cc(C)cc3c(=O)[nH]2)n1 (stereo not drawn)	0	62	0	0	81	50
COc1ccccc1C(=O)Nc1c2c(nn1-c1ccc(Cl)cc1)CS(=O)(=O)C2	0	0	0	0	-	-
Cc1c(Cc2ccccc2)c(=O)oc2c(C)c(OCC(=O)N[C@@H](Cc3ccccc3)C(=O)O)ccc12	0	47	0	0	70	29	dCAG dye DR=0
N#CC(=C(O)CN1CCN(c2ccccc2F)CC1)c1nc(-c2ccccc2)cs1	0	51	0	0	51	18
N#Cc1ccc(OCC(=O)NCC(c2cccs2)N2CCOCC2)cc1 (stereo not drawn)	0	0	0	0	-	-
COc1cc(C2Nc3ccccc3C(=O)N2c2ccc3c(c2)OCCO3)ccc1OCC(C)C (stereo not drawn)	0	0	0	0	-	-
O=C(CSCc1ccc(Cl)cc1)Nc1ccc(Br)cc1C(=O)O	0	44	0	0	36	8.7
CCC(=O)NC(c1cccs1)c1ccc2cccnc2c1O (stereo not drawn)	0	0	0	0	-	-
O=C(Nc1nnc(SCC(=O)N2CCCCC2)s1)c1ccccc1F	0	0	0	0	-	-
O=C(CS(=O)(=O)c1ccccc1)CS(=O)(=O)c1ccccc1	0	53.2	-	0	0	0
CC(/C=C/c1ccc(N(C)C)cc1)=N/N=C1/NC(=O)CC(C(=O)Nc2ccc(Cl)cc2)S1 (stereo not drawn)	0	41.2	0	0	40.5	14.5
O=C(O)c1cc(-c2ccco2)nn1-c1cccc(Cl)c1	0	0	0	0	-	-
CCOc1ccc(C2C3=C(Nc4nc(N)[nH]c(=O)c42)c2ccccc2C3=O)cc1 (stereo not drawn)	0	66	0	0	53	35
SMILES	MsrA inh	rCAG binder-1	bovine MsrA act	HGIII-sPLA2 inh	rCAG binder conf	DNA CAG counter	others
CCOc1cc(/C=C(\CC(=O)O)c2nc3ccccc3s2)ccc1OCC(=O)Nc1cccc(C(F)(F)F)c1	0	67	0	0	53	18
COC(=O)c1cccc(CSc2nc(-c3ccccc3)c(C#N)c(=O)[nH]2)c1	0	75	0	0	63	23
O=C1NC(=O)/C(=C\c2ccc(Br)o2)S1	0	0	0	0	-	-
COc1cccc(-c2nnc(Nc3nc4c(F)cccc4s3)o2)c1	0	73.4	0	0	67.0	22.8
O=C(Nc1ccccc1)Nc1ccccn1	0	0	0	0	-	-
Cc1cccc(-n2c(O)c(C=Nc3ccccc3-c3n[nH]c(=S)[nH]c3=O)c3ccccc3c2=O)n1	0	46	0	0	44	13
O=C(O)c1cccc(CSc2nc(-c3ccc(Cl)cc3)cc(C(F)(F)F)n2)c1	0	68	0	0	71	33	dCAG dye DR=0
CC(=O)c1cccc(NC(=O)C2CCCN(S(=O)(=O)c3ccccc3)C2)c1 (stereo not drawn)	0	0	0	0	-	-
N#Cc1c(NC(=O)Cn2cnc3ccccc3c2=O)oc(-c2ccccc2)c1-c1ccccc1	0	43	0	0	0	14
O=C(COc1ccc2c3c(c(=O)oc2c1)CCCC3)N[C@@H](Cc1ccccc1)C(=O)O	0	0	0	0	-	-
CC(=O)Nc1ccc(S(=O)(=O)Nc2nc3ccccc3nc2Nc2ccc(O)c(C(=O)O)c2)cc1	0	46.4	0	0	0	0
COc1ccc(Cl)cc1C(=O)Nc1cc(=O)n(C)c(=O)n1C	0	0	0	0	-	-
Cc1cccc(S(=O)(=O)NC(=O)C2(C)CCN2C(=O)C2(c3ccc(Cl)cc3)CC2)c1 (stereo not drawn)	0	0	0	0	-	-
COc1ccc(CCNC(=O)c2ccccc2NS(=O)(=O)c2c(F)cccc2F)cc1	0	48	0	0	0	9.9
Cc1cc(C)n(-c2nc3ccccc3c(=O)n2OCC#N)n1	0	0	0	0	-	-
NS(=O)(=O)c1ccc(Nc2nc3ccccc3nc2NS(=O)(=O)c2cccc([N+](=O)[O-])c2)cc1	0	94.4	0	0	87.7	61.8
CC1(C)CC(C(CC(=O)N2CCCC2)Cc2ccccc2)CCO1 (stereo not drawn)	0	42	0	0	0	0
COc1ccc([C@@H]2CC=C(C(=O)O)[C@H](c3cccc(Cl)c3)N2S(=O)(=O)c2ccc(Cl)cc2)cc1	0	74.1	0	0	71.1	32.9	dCAG dye DR=0
